This note sets out measurements from PubChem BioAssay.

Records with an inconclusive call do not appear. Calls of active or inactive are those of the source.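 Rule for the calls, unless noted: active = binding below the plate cutoff, the plate median minus 3 SD, with a reading above zero; inconclusive = below the plate cutoff but reading exactly zero; inactive = the rest.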

As a reminder, the inhibition is the change of the read-out against control, counted positive when it falls.

Experiment [1] is described as follows: yeast TOR pathway RPL19A-GFP modulators, primary screen, cell-based, S. cerevisiae, multiplex flow cytometry (AID 1862; in the data active = percent of DMSO control GFP below about 86%;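 note: lower values mimic rapamycin by blocking the RPL19A rise seen in DMSO cells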). The following applies: S. cerevisiae RPL19A-GFP strain, flow cytometry fluorescence, 3 h; at 10 µM; stronger effect = lower value. On the technique in general: In flow cytometry, cells or beads pass a laser one at a time.
A short description of experiment [2]: modulators of MEP2-GFP levels in yeast, primary screen, S. cerevisiae, multiplex flow cytometry (AID 1867;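 active = GFP response, as percent of the DMSO control, above the screen-wide mean plus 3 SD, about 139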;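 note: median GFP channel fluorescence of barcode-gated MEP2-GFP cells measured by flow cytometry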). The following applies: S. cerevisiae MEP2-GFP strain, 3 h, at 10 µM, stronger effect = higher value, 100% means same as DMSO wells.
A short description of experiment [3]: modulators of CIT2-GFP expression in yeast, primary screen, S. cerevisiae, GFP fusion, multiplex flow cytometry (AID 1870;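 active = percent response above a set limit, the screen-wide mean plus 3 SD, cut at about 130% in these data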;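 note: barcoded CIT2-GFP strain pooled with four other GFP strains with rapamycin as positive control; median GFP fluorescence per well over plate mean of DMSO wells so 100% = DMSO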). To be noted: 3 h, at 10 µM, stronger effect = higher value.
Experiment [4] in a line: modulators of LAP4-GFP expression in yeast, primary screen, S. cerevisiae, multiplex flow cytometry (AID 1873;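 active = GFP signal, as percent of the solvent control, above the screen mean plus 3 SD, about 149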). The following applies: 3 h, at 10 µM, stronger effect = higher value.
The nature of experiment [5]: modulators of AGP1-GFP expression in yeast TOR pathway, primary screen, cell-based, multiplex flow cytometry, S. cerevisiae (AID 1887;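 active = GFP signal above the screen-wide mean plus 3 SD, that is over about 124.5% of the solvent control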;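 note: AGP1-GFP fusion strain of S. cerevisiae within a five-strain barcoded multiplex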). To be noted: 3 h, at 10 µM, stronger effect = higher value.
Experiment [6] can be described thus: inhibitors of CD8+ T cell-vesicle binding, pilot screen, LFA-1/ICAM-1 modulator project, MLPCN validation set, flow cytometry (AID 2523;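 active = response below a set limit, under 55% cells CD8-positive and vesicle-bound, and CD8 cells' 90th-percentile brightness under 279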;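 for vesicle binding response: mean PE anti-B7-1 fluorescence of CD8+ cells relative to row control; 100% = QL9-loaded vesicles with DMSO vehicle in the same plate row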). To be noted: 2C mouse CD8+ T cells, at 7 µM, stronger effect = lower value; double positive events: measured here: CD8+/vesicle+ event percentage.
Experiment [7] addresses Integrin beta-1 (Homo sapiens) + Integrin alpha-4 (Homo sapiens) (UniProt P13612+P05556). The experiment can be described thus: inhibition of HUTS-21 binding to VLA-4, pilot screen, VLA-4 allosteric modulator project, U937 cells, HUTS-21 mAb, flow cytometry, validation set (AID 2674;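 active = inhibition above 50%, about 3 SD of the validation set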;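 note: antibody binding induced by the VLA-4 ligand LDV present at three times its Kd; 0% = LDV ligand with antibody and no compound and 100% = antibody without LDV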). To be noted: HUTS-21 LIBS mAb binding, at 6.7 µM, stronger effect = higher value, binding induced by LDV ligand.

Experiment [8] can be described thus: superoxide lowering in aged yeast cells, pilot screen, validation compound set (AID 2706;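 active = superoxide response below 65% of plate, a cut near 3 SD across the whole screen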;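 note: yeast exposed to compound for one week at 30 degrees C before staining; 100% = mean of all compound wells on the same plate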). To be noted: S. cerevisiae aging, superoxide DHE fluorescence; at 10 µM; stronger effect = lower value.
Experiment [9] addresses Beta-adrenergic receptor kinase 1 (Homo sapiens) (UniProt P25098). The experiment can be described thus: GRK2 binders displacing RNA aptamer, biochemical, validation, human GRK2, bead flow cytometry (AID 488806;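 active = aptamer binding inhibition above 30%, about 3 SD of noise from non-fluorescent compounds; inactive = inhibition at or below 30%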). To be noted: bead-bound GRK2, FAM-aptamer displacement, at 10 µM, stronger effect = higher value.
The target in experiment [10] is Beta-2 adrenergic receptor (Homo sapiens) (UniProt P07550). The experiment in a line: beta2AR agonists driving receptor internalization, pilot screen, cell-based, FAP fluorogen, flow cytometry, validation set (AID 504459;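 active = percent response above 42, roughly 3 SD of non-fluorescent test compounds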;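 note: agonist-driven loss of surface beta2AR via internalization measured by FAP dye flow cytometry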). The following applies: Am2.2-beta2AR cells, FAP surface receptor flow cytometry; at 10 µM; stronger effect = higher value.
Experiment [11] has as its target AP-2 complex subunit beta (Homo sapiens) (UniProt P63010). The experiment in a line: inhibitors of arrestin peptide binding to AP2, pilot screen, biochemical, validation set, GST-AP2 beads, flow cytometry (AID 504541;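 active = inhibition above 54%, about 3 SD of non-fluorescent compounds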;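 note: AP2 carries R879A mutation and is captured from E. coli lysate; bead-bound FITC arrestin peptide fluorescence measuring arrestin peptide binding to AP2; 0% = DMSO wells and 100% = excess unlabeled arrestin peptide control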). To be noted: FITC arrestin peptide, at 10 µM, stronger effect = higher value, AP2 beta2 appendage fragment, R879A mutant.
The nature of experiment [12]: yeast V-ATPase proton transport modulators, S. cerevisiae, pHLuorin, HTS validation (AID 504600; in the data active = response above about 15%;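 note: plate controls were DMSO for no effect and reference compound for full effect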). To be noted: S. cerevisiae pHLuorin cytosolic pH, at 10 µM, stronger effect = higher value.
Experiment [13] relates to anti-desmoglein-3 scFv antibody binding to human DSG3. The experiment in a line: inhibitors of anti-DSG3 scFv binding to DSG3, pilot screen, biochemical, validation compound set, bead-based, flow cytometry (AID 588368).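 Note: signal is the median channel fluorescence of bead-bound GFP antibody.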 To be noted: Protein G beads, DSG3-Fc, scFv-GFP binding, at 10 µM, stronger effect = lower value.
Experiment [14] in a line: inhibitors of fungal efflux pumps CDR1, CDR2, MDR1, pilot screen, validation compound set, multiplex, phenotypic (AID 588506;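 active = efflux inhibition above 0.42, the validation set average plus 4 SD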;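 note: Nile Red retained in cells so higher fluorescence means more efflux inhibition; 0 = negative control wells and 1 = enniatin B 25 µM full block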). The following applies: S. cerevisiae pump-expressing triplex, Nile Red efflux flow cytometry; at 10 µM; stronger effect = higher value; the pumps come from Candida albicans.
The target of experiment [15] is ATP-binding cassette sub-family B member 6 (Homo sapiens) (UniProt Q9NP58). The experiment in a line: ABCB6 transporter inhibitors, pilot screen, K562-ABCB6 cells, flow cytometry, validation set (AID 588550;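 active = inhibition above the screen-wide mean plus 3 SD, about 51%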;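 note: 0% = DMSO wells and 100% = benzethonium chloride 70 µM positive control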). The following applies: K562-ABCB6 porphyrin accumulation, 1 h, at 10 µM, stronger effect = higher value.
Experiment [16] in a line: promoters of myeloid differentiation in arrested cells, primary screen, cell-based, GFP/MAC1 double positive, flow cytometry, validation set (AID 588685;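 active = differentiation response of at least 50%, scaled between solvent and reference control, from cells with both markers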;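 note: compound exposure lasts four days before antibody staining and flow analysis; 0% = DMSO wells and 100% = 5 µM fulvestrant positive control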). The following applies: ER-HoxA9 marrow cells, stronger effect = higher value, normalized: vehicle 0, fulvestrant 100.

Chain of ATP-binding cassette sub-family B member 6 (Homo sapiens) (Q9NP58 whole entry, looked up): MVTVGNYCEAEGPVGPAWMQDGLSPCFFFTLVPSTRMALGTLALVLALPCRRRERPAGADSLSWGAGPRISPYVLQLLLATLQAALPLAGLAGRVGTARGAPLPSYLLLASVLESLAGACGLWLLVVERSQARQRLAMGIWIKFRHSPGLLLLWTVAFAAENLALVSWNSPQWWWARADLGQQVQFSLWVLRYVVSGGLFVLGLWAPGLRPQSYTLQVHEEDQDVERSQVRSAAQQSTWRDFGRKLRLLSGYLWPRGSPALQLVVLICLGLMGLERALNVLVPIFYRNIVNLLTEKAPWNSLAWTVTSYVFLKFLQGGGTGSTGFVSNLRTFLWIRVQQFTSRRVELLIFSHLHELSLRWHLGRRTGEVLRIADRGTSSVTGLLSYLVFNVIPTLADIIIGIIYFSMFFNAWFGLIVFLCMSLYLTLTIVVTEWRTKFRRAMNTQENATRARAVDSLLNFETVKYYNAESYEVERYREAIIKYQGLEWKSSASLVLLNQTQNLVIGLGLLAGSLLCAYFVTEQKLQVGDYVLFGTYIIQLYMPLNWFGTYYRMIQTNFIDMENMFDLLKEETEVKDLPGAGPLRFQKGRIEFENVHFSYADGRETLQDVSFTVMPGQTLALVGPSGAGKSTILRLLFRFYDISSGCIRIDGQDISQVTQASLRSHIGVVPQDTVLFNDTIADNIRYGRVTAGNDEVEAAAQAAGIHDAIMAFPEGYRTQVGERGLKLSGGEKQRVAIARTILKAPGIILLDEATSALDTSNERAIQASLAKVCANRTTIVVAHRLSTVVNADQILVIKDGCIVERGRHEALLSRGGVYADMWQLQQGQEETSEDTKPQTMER
Chain of AP-2 complex subunit beta (Homo sapiens) (P63010 whole entry, looked up, the tested form may be a part, one chain of several): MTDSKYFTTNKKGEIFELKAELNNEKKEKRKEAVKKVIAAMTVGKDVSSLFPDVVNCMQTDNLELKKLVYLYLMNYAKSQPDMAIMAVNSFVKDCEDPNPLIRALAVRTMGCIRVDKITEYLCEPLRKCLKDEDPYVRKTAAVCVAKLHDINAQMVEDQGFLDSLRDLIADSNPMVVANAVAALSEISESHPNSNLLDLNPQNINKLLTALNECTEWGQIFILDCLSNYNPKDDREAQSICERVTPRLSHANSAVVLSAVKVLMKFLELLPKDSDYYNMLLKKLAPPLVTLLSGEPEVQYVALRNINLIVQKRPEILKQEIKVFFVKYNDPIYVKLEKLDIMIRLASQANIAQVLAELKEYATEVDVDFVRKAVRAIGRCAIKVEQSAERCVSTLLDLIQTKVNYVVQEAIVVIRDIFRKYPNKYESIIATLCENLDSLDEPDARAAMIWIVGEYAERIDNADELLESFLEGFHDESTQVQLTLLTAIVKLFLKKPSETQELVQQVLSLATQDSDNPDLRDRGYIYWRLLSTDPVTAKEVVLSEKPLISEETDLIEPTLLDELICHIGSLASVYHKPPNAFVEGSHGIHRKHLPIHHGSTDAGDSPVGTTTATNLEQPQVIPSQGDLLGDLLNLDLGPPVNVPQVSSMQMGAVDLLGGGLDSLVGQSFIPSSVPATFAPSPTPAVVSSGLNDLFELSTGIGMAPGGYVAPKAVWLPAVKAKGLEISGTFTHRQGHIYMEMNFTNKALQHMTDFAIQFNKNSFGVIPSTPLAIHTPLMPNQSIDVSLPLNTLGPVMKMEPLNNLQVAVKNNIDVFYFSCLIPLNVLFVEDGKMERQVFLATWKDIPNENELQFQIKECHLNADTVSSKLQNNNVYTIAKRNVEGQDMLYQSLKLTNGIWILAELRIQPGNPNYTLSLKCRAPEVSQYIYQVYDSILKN
Chain of Beta-2 adrenergic receptor (Homo sapiens) (P07550 whole entry, looked up): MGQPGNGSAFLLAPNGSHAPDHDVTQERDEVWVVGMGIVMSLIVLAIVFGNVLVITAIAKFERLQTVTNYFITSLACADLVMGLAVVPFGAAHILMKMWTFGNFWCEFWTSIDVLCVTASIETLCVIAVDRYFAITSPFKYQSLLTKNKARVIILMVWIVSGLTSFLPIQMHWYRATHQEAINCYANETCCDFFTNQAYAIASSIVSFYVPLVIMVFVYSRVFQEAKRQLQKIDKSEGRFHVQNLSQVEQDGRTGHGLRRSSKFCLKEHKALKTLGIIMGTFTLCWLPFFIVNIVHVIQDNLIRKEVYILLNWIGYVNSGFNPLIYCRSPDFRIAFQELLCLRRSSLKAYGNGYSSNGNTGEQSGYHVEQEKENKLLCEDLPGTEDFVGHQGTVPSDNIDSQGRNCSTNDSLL
Chain of Beta-adrenergic receptor kinase 1 (Homo sapiens) (P25098 whole entry, looked up): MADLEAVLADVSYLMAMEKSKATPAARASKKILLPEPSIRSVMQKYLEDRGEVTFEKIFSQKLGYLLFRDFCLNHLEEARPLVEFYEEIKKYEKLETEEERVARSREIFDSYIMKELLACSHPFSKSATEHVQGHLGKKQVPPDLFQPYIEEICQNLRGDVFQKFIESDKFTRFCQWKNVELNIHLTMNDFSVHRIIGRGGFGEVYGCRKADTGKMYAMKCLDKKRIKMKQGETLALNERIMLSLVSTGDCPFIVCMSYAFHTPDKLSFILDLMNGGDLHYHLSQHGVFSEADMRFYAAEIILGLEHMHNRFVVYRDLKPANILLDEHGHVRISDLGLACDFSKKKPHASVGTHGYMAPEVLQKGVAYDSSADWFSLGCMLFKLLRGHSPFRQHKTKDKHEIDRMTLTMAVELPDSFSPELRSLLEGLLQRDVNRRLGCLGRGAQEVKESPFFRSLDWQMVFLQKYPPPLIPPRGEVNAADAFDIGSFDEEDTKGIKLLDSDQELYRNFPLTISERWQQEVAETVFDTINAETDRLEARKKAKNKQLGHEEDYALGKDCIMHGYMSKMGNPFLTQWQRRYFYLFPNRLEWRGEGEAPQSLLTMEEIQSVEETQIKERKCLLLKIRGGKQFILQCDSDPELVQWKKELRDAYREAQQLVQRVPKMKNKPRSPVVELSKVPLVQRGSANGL
Chain of Integrin beta-1 (Homo sapiens) + Integrin alpha-4 (Homo sapiens) (P05556 whole entry, looked up): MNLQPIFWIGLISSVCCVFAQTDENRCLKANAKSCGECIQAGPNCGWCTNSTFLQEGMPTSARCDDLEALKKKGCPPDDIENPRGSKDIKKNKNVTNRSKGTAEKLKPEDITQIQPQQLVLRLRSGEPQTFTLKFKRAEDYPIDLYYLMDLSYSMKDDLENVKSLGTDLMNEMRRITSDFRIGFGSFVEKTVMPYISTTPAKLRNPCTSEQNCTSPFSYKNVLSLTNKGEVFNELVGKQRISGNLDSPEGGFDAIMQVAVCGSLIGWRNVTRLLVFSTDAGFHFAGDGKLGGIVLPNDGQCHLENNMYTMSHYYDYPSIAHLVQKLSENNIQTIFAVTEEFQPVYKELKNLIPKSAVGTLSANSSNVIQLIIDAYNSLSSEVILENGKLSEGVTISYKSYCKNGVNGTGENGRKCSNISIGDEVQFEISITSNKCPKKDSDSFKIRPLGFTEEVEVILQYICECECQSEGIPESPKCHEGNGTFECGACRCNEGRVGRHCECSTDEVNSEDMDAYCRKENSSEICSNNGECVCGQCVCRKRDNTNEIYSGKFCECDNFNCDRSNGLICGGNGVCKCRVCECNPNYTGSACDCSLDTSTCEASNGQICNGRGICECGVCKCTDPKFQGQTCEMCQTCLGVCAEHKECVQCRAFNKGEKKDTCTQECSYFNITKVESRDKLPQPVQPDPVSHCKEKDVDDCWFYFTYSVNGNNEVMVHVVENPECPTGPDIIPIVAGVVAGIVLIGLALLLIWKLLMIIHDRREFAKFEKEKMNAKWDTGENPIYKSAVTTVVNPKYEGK
Chain of Integrin beta-1 (Homo sapiens) + Integrin alpha-4 (Homo sapiens) (P13612 whole entry, looked up): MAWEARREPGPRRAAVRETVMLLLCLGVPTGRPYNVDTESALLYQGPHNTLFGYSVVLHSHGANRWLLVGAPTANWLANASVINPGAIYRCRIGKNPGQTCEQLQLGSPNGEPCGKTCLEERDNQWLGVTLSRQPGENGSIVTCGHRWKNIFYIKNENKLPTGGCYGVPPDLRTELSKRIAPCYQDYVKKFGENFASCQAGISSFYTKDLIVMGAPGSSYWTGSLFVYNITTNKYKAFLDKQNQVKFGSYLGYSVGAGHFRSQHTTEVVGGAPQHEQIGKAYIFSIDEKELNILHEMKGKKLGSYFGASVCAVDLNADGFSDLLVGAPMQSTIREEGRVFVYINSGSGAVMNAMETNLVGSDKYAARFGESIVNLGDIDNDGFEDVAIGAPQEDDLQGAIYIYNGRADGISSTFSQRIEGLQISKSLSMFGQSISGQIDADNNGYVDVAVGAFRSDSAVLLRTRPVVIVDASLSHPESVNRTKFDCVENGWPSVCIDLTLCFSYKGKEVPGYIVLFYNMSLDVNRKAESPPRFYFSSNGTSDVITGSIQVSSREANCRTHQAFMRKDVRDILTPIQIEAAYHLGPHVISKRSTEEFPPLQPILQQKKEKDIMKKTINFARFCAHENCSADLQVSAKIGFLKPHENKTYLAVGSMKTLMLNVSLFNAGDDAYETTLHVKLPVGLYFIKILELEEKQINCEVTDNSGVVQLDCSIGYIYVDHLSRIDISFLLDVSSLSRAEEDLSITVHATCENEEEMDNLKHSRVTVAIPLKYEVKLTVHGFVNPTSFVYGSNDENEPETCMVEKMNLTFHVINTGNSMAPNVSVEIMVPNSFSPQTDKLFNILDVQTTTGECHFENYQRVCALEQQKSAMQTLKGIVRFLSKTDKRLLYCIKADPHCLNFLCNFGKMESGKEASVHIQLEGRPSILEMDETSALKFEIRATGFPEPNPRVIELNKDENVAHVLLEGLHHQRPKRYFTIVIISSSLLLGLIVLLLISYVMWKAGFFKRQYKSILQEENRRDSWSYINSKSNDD

With `Cc1ccccc1C(=O)Nc1ccccc1C(=O)NCC(C)C`, in [1], the percent of DMSO control GFP was 100% (inactive). Further, the GFP response vs DMSO in experiment [2] was 107% (inactive); in experiment [4], 118% (inactive). Further, the percent response of DMSO control in [3] is 104% (inactive). Moreover, the GFP response, % of DMSO in experiment [5] is 108% (inactive). In experiment [6], this molecule registered a double positive events of 63.7%. In experiment [6], the vesicle binding response is 208% (inactive). In addition, the results for the inhibition in experiment [7], in experiment [11] and in experiment [15] were 7.4% (inactive), 35.6% (inactive) and -1% (inactive), respectively. The superoxide response (% of plate) in experiment [8] was 118% (inactive). Besides, the aptamer binding inhibition in experiment [9] was 3% (inactive). Moreover, the response in experiment [10] was -22.2% (inactive); in [12], -2.23% (inactive). Besides, the binding (% of control) in [13] is 99.9% (inactive). The efflux inhibition (fraction of control) in experiment [14] was 0 (inactive). Moreover, the differentiation response in [16] was 2.89% (inactive).

Take `O=C(N1CCCC1)C12CC3CC(C1)CC(C(=O)N1CCCC1)(C3)C2`: the percent of DMSO control GFP in experiment [1] is 99.5% (inactive). In addition, the GFP response vs DMSO in [2] is 103% (inactive); in experiment [4] it was 124% (inactive). In addition, the percent response of DMSO control in experiment [3] is 101% (inactive). In addition, the GFP response, % of DMSO in experiment [5] was 101% (inactive). Moreover, the double positive events in experiment [6] came out at 59.6%. In addition, the vesicle binding response in experiment [6] was 219% (inactive). Also, the inhibition in experiment [7] is 9.13% (inactive); in experiment [11], -3.27% (inactive); in experiment [15], 3% (inactive). Besides, the superoxide response (% of plate) in experiment [8] is 104% (inactive). The aptamer binding inhibition in experiment [9] was -1% (inactive). Also, the response is -2.88% (inactive) in [10] and 0.92% (inactive) in [12]. The binding (% of control) in experiment [13] is 101% (inactive). Also, the efflux inhibition (fraction of control) in experiment [14] is 0.15 (inactive). Further, in experiment [16], the differentiation response was -7.2% (inactive).

On to `CC(=O)OCC(=O)[C@@]1(O)[C@H](C)C[C@H]2[C@@H]3CCC4=CC(=O)C=C[C@]4(C)[C@@]3(F)[C@@H](O)C[C@@]21C`, for which, in [1], the percent of DMSO control GFP is 97.2% (inactive). For the same molecule, the GFP response vs DMSO in experiment [2] was 119% (inactive); in experiment [4], 80.9% (inactive). Moreover, the percent response of DMSO control in experiment [3] is 107% (inactive). Further, the GFP response, % of DMSO in experiment [5] is 91.7% (inactive). Further, in experiment [6], the double positive events amounted to 59.3%. In [6], the vesicle binding response was 192% (inactive). The inhibition in experiment [7] was 12.3% (inactive); in experiment [11] it was -11.7% (inactive); in [15], 9% (inactive). The superoxide response (% of plate) in experiment [8] is 108% (inactive). Moreover, the aptamer binding inhibition in experiment [9] was -2% (inactive). For the same molecule, the response in [10] is -2.19% (inactive); in experiment [12], 2.51% (inactive). Further, the binding (% of control) in experiment [13] is 99.4% (inactive). In addition, the efflux inhibition (fraction of control) in [14] is -0.35 (inactive). Also, in [16], the differentiation response is -3.28% (inactive).

For `COc1cccc2c(=O)c3ccccc3oc12`, the percent of DMSO control GFP in experiment [1] was 93.9% (inactive). In addition, the figures for the GFP response vs DMSO in experiment [2] and in experiment [4] were 117% (inactive) and 74.3% (inactive), respectively. Besides, in [3], the percent response of DMSO control was 111% (inactive). Also, in experiment [5], the GFP response, % of DMSO was 88% (inactive). For the same molecule, in experiment [6], the double positive events turned out to be 61.1%. The vesicle binding response in [6] is 134% (inactive). The inhibition is -9.06% (inactive) in experiment [7], -2.99% (inactive) in [11] and 15% (inactive) in experiment [15]. Further, the superoxide response (% of plate) in experiment [8] is 109% (inactive). The aptamer binding inhibition in experiment [9] is 2% (inactive). Also, the response in [10] is -12.3% (inactive); in [12], 0.55% (inactive). For the same molecule, in [13], the binding (% of control) was 96% (inactive). Besides, in [14], the efflux inhibition (fraction of control) was 0.27 (inactive). Also, the differentiation response in experiment [16] is -3.28% (inactive).

On to `COc1cc2c(cc1OC)-c1nnc(C)n1C(C)(C)C2`, for which, in experiment [1], the percent of DMSO control GFP was 100% (inactive). In addition, the GFP response vs DMSO in experiment [2] was 94.1% (inactive); in experiment [4], 102% (inactive). In experiment [3], the percent response of DMSO control was 107% (inactive). Also, the GFP response, % of DMSO in experiment [5] was 100% (inactive). The molecule further showed a double positive events in experiment [6] of 59.4%. Besides, in experiment [6], the vesicle binding response was 211% (inactive). For the same molecule, the inhibition in [7] was -1.79% (inactive); in experiment [11], -4.56% (inactive); in experiment [15] it was 4% (inactive). Also, the superoxide response (% of plate) in experiment [8] was 94.7% (inactive). Further, the aptamer binding inhibition in [9] is 2% (inactive). For the same molecule, the values for the response in [10] and in experiment [12] were 3.64% (inactive) and 7.5% (inactive), respectively. In addition, the binding (% of control) in [13] is 100% (inactive). In addition, the efflux inhibition (fraction of control) in [14] was -0.21 (inactive). The differentiation response in [16] was -28% (inactive).
